Screens as filed in PubChem.
A selection: hits, their analogues and other compounds. The true share with any hit is near 3%.
FBA Mtb inh = Mtb fructose-bisphosphate aldolase inhibition. P9WQA3. purified M. tuberculosis FBA, fluorescence read-out. inhibition, % at 1 µM. actives 2.3% (n = 360,000). AID 588726; in the data active = inhibition above about 27%
GDH-TPI counter = counter-screen for M. tuberculosis FBA inhibitors: GDH-TPI coupled enzymes. GDH-TPI coupled enzyme counterscreen, NADH absorbance. inhibition, % at 4.8 µM. actives 1.2% (n = 360,000). AID 588335; in the data active = inhibition above about 30%
BioA inh = blocks M. tuberculosis BioA enzyme activity. purified M. tuberculosis BioA enzyme, plate reader. inhibition, % at 9.99 µM. actives 0.096% (n = 360,000). AID 602481; in the data active = inhibition above about 40%; inconclusive = no clear call, values can overlap the other calls
FadD28 binding = inhibitors of Mycobacterium tuberculosis FadD28 bisubstrate binding. FadD28 bisubstrate probe binding, fluorescence polarization. inhibition, % at 12.5 µM. actives 0.22% (n = 360,000); in the data active = inhibition above about 8.5%, passing the limit was not always enough; inconclusive = no clear call, values can overlap the other calls
Rv3671c protease = inhibits the M. tuberculosis serine protease Rv3671c; P9WHR9; inhibition, % at 5.96 µM; actives 0.048% (n = 320,000); in the data active = inhibition above about 38%;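 also: extracellular domain of Rv3671c used as enzyme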
Target sequence (P9WHR9 whole entry, looked up, the tested form may be a part): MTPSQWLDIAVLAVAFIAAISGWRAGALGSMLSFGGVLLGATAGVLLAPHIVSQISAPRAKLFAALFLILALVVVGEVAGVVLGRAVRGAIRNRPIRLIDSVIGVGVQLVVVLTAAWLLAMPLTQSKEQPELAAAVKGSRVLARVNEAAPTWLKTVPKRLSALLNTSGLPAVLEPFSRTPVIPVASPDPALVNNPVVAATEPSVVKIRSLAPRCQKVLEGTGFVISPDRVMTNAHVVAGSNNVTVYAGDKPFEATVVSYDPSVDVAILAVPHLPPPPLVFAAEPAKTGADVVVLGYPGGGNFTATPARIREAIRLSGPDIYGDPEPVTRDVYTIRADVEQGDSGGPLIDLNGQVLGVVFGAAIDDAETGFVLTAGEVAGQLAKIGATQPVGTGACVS
A number is an active result; 0 = inactive; ? = inconclusive; - = no result given; + = active, no number.

SMILES	FBA Mtb inh	GDH-TPI counter	BioA inh	FadD28 binding	Rv3671c protease
CC[n+]1c(/C=C(/C)SC)sc2ccccc21	0	38	0	0	0
CCN(CC)c1ccc(/C=C(\C#N)C(N)=O)cc1	0	0	-	0	-
Cc1nccc(-c2sc(-c3cccs3)nc2C)n1	+	0	-	0	0
COC(=O)C1=CN(CCCN2CCCC2=O)C=C(C(=O)OC)C1c1ccccc1C(F)(F)F	122.6	0	0	0	0
O=C(OCC(=O)N1CCOCC1)c1ccc(O)cc1	+	0	0	-	0
CCOC(=O)Nc1ccc2c(COC(=O)CNS(=O)(=O)c3cccc(Br)c3)cc(=O)oc2c1	155.5	0	0	0	0
C[C@@H]1CN([C@@H](C)CO)S(=O)(=O)c2ccc(-c3ccccc3)cc2O[C@@H]1CN(C)Cc1cccc(F)c1	-	-	0	-	-
O=C(Nc1nc2cc3c(cc2s1)OCO3)c1ccco1	0	35	0	0	-
Cc1cc(/C=C2\C(=O)NC(=O)N(Cc3ccccc3)C2=O)c(C)n1-c1ccc(Cl)c(C(=O)O)c1	0	0	-	16.0	0
CO[C@@H]1CN(C)C(=O)c2cc(NS(=O)(=O)c3ccccc3C)ccc2OC[C@H](C)NC[C@H]1C	-	-	0	-	-
CN(Cc1cnc2nc(N)nc(N)c2n1)c1ccc(C(=O)NC(CCC(=O)O)C(=O)O)cc1C(F)(F)F (stereo unspecified)	33	0	-	0	-
O=C(O)c1cc(-c2cc(C(=O)O)c3ccccc3n2)nc2ccccc12	-	-	-	-	0
Cc1cccc(Nc2nc(NCCCN3CCOCC3)nc(N)c2[N+](=O)[O-])c1	0	64	0	0	0
c1ccc2nc3c(nc2c1)OCC1CCCCN31 (stereo unspecified)	149.5	0	0	0	0
O=C(COC(=O)C1CCC(=O)N1)Nc1ccc(Oc2ccccc2)cc1 (stereo unspecified)	0	0	0	0	0
CCCCNc1c(-c2cccc(SC(C)CC)c2)nc2ccc(Cl)cn12 (stereo unspecified)	0	0	0	0	0
CN(C)CCNc1oc(/C=C/c2ccccc2)nc1C#N	135	0	0	0	0
CC(C)(C)OC(=O)N1CCC[C@H]1C(=O)N/N=C/c1ccc2nccnc2c1	0	0	-	0	0
O=C(O)c1ccc(-n2cccc2/C=N\NC(=O)c2cc3cc(Br)ccc3o2)cc1	0	36	0	0	0
COc1ccc(-c2c(-c3cc(OC)cc(OC)c3)n(C)c3ccc(-c4ccc5[nH]ccc5c4)cc23)cc1	134	0	0	0	0
COc1ccc(/C=C(\C#N)C(=O)Nc2cccnc2)cc1	0	32	-	0	0
CC(/C=N/NC(=O)c1cccs1)=C\c1ccco1	0	0	0	0	0
CCC(C)/C=C(C)/C=C/C1=CC2=C(Cl)C(=O)C(C)(OC(C)=O)C(=O)C2=CO1 (stereo unspecified)	0	0	0	?	0
c1ccc2c(N3CCCCC3)nc(N3CCCC3)nc2c1	0	0	0	0	0
N#Cc1nc(Cc2ccccc2)oc1N1CCCC1	0	0	-	0	0
SMILES	FBA Mtb inh	GDH-TPI counter	BioA inh	FadD28 binding	Rv3671c protease
C[C@@H]1CN([C@@H](C)CO)C(=O)c2cc(NS(=O)(=O)c3ccccc3)ccc2O[C@@H](C)CCCCO[C@@H]1CN(C)C(=O)CCCN(C)C	-	-	0	-	-
COC(=O)N/N=C/c1cc(N=Nc2ccccc2)ccc1O	0	38	0	0	0
COc1ccc(-c2nc(C#N)c(N3CCC(C)CC3)o2)cc1	115	0	0	0	0
O=C(NCC[C@@H]1CC[C@H](NS(=O)(=O)c2ccc(F)cc2)[C@H](CO)O1)Nc1ccc(Cl)cc1	-	-	0	-	-
C[C@@H]1CN([C@H](C)CO)S(=O)(=O)c2ccc(-c3ccccc3)cc2O[C@@H]1CN(C)Cc1ccncc1	-	-	0	-	-
CC1(CC(=O)O)C(=O)N=C2C=CC=CN21 (stereo unspecified)	166.6	0	0	0	-
CC(=O)N1CCN(c2ccc(N=Cc3c(O)n(Cc4ccccc4)c(=O)[nH]c3=O)cc2)CC1	0	33	-	0	-
CCOc1ccc(CNC(=S)N/N=C/c2ccc(OC)c(OC)c2)cc1	0	42	-	0	0
COCC#Cc1cnc2c(c1)C(=O)N([C@H](C)CO)C[C@@H](C)[C@@H](CN(C)C)O2	-	-	0	-	-
Cc1noc(C)c1NC(=O)NCC[C@@H]1CC[C@H](NC(=O)c2ccc(F)cc2)[C@@H](CO)O1	-	-	0	-	-
COCC(=O)N1[C@H](CO)[C@@H](c2ccccc2)[C@@H]1CNC(=O)c1ccccn1	-	-	0	-	-
CC(=O)Nc1ccc(S(=O)(=O)Nc2nc3ccccc3nc2Nc2ccc(O)c(C(=O)O)c2)cc1	0	0	0	13	0
CCn1c(=O)c(=O)[nH]c2cc(C(=O)NC3CCCc4ccccc43)ccc21 (stereo unspecified)	0	31	0	0	0
COCC(=O)Nc1ccc2c(c1)C(=O)N(C)C[C@@H](OC)[C@@H](C)CN(C(=O)c1cnccn1)[C@@H](C)CO2	-	-	0	-	-
O=C(Nc1nc2ccccc2n1Cc1ccc(Cl)cc1)c1ccco1	0	0	-	0	0
CCOc1ccccc1-n1c(O)c(C=Nc2c(C)n(C)n(-c3ccccc3)c2=O)c(=O)[nH]c1=O	0	0	0	0	0
CCCCNC(=O)/C(=C/c1ccccc1)NC(C)=O	0	0	-	0	0
CC(=O)c1ccc(OC(=O)Oc2ccc(C(C)=O)cc2)cc1	0	32	-	0	-
Cc1cc(NS(=O)(=O)c2ccc(NC(=O)/C=C/c3ccco3)cc2)nc(C)n1	0	48	0	0	0
Cc1nc(NC(=O)c2oc3ccccc3c2C)sc1C(=O)N(C)C	0	32.4	0	0	0
O=C(Nc1nc2ccccc2s1)c1cc(-c2ccco2)nc2ccccc12	0	0	-	0	0
CC1CCN(N=Nc2nc3c([nH]2)c(=O)n(C)c(=O)n3C)CC1	0	31.5	0	0	-
Nc1nc(NCCCN2CCOCC2)nc(Nc2cccc(F)c2)c1[N+](=O)[O-]	0	51	-	0	0
CC(=O)Cc1nsc(NC(=O)c2ccc(-c3cc(Cl)ccc3Cl)o2)n1	0	45.9	0	0	0
CC(C)NC(=O)N(C)C[C@H]1OCCCC[C@H](C)Oc2ccc(NC(=O)Nc3cccc4ccccc34)cc2C(=O)N([C@H](C)CO)C[C@@H]1C	-	-	0	-	-
Cc1noc(C)c1NC(=O)N(C)C[C@@H]1OCCCC[C@H](C)Oc2ccc(NC(=O)Cc3ccccc3)cc2C(=O)N([C@H](C)CO)C[C@@H]1C	-	-	0	-	-
CC(=O)N1[C@@H]2Cn3c(ccc(-c4ccccc4)c3=O)[C@H]1[C@@H](C(=O)Nc1ccccc1)[C@@H]2CO	-	-	0	-	-
COc1ccc(NC(=O)N(C)C[C@H]2Oc3cc(-c4cccc(C(=O)N(C)C)c4)ccc3S(=O)(=O)N([C@H](C)CO)C[C@H]2C)cc1	-	-	0	-	-
CCc1ccc(Nc2cc(=O)n(C3CCCCC3)c(=O)[nH]2)cc1	0	0	0	0	0
COC(=O)c1cc(Br)ccc1-c1ccc(/C=N/n2nnnc2N)o1	0	43.5	0	0	0
